For 67 molecules, cytotoxicity call results are on record in the antibiotic and cytotoxicity screens of Wong et al. (2023).

Molecules are shown by their SMILES. Hit rate of the full screen: of about 39,000 compounds, about 1,500 (3.8%) were called active. The sample holds actives, similar compounds and a random draw of the others, so the mix is not that of the screen.

The subject of this experiment is HSkMC (human skeletal muscle cells). The experiment in a line: cytotoxicity call (relative viability < 0.9). Particulars: 10 µM.
In the case of `NS(=O)(=O)c1ccccc1`, the cytotoxicity call is “inactive”.

Regarding `CN1CCC(Nc2nc(Nc3ccc(Oc4ccccc4)cc3)c3c(O)ncc(Br)c3n2)CC1`, the cytotoxicity call was “active”.

For `C[C@H]1CN([C@@H](C)CO)C(=O)c2cccc(NC(=O)CCCCCC(=O)Nc3ccccc3N)c2O[C@@H]1CN(C)C(=O)Nc1ccccc1`, the cytotoxicity call is “inactive”.

With `NC(CC(=O)N1CCn2c(nnc2C(F)(F)F)C1)Cc1cc(F)c(F)cc1F.O.O=P(O)(O)O` (stereo not given), the cytotoxicity call was “inactive”.

Consider `CC(=O)OCC(=O)NCCCOc1cccc(CN2CCCCC2)c1.Cl`, for which the cytotoxicity call is “inactive”.

`C[C@@H]1CCCCO[C@H](CN(C)C(=O)Nc2cccc3ccccc23)[C@H](C)CN([C@@H](C)CO)C(=O)c2cc(NS(=O)(=O)c3ccc(F)cc3)ccc2O1`: the cytotoxicity call was “inactive”.

Consider `C[C@@H]1CCCCO[C@@H](CN(C)C(=O)NC2CCCCC2)[C@H](C)CN([C@@H](C)CO)C(=O)c2cc(NC(=O)CCC(F)(F)F)ccc2O1`, for which the cytotoxicity call is “inactive”.

Turning to `CCS(=O)(=O)N1CC[C@@H]2CO[C@H](CN3CCN(C)CC3)[C@@H]2C1`, the cytotoxicity call was “inactive”.

Take `Cc1ccc(S(=O)(=O)Nc2ccc3c(c2)C(=O)N([C@H](C)CO)C[C@H](C)[C@@H](CN(C)Cc2ccncc2)OCCCC[C@H](C)O3)cc1`: the cytotoxicity call is “inactive”.

For `COc1ccc(NC(=O)Nc2ccc3c(c2)C(=O)N([C@@H](C)CO)C[C@@H](C)[C@@H](CN(C)Cc2ccc(C(F)(F)F)cc2)OCCCC[C@H](C)O3)cc1`, the cytotoxicity call is “inactive”.

`C[C@H](CO)N1C[C@H](C)[C@@H](CN(C)S(=O)(=O)c2ccc(F)cc2)Oc2ccc(NC(=O)Nc3ccc(C(F)(F)F)cc3)cc2C1=O`: the cytotoxicity call was “inactive”.

Consider `COc1ccc2c3c(n(c2c1)C)[C@H](CO)N(C[C@]13CN(Cc2cccc(c2)F)C1)C(=O)C1CCOCC1`, for which the cytotoxicity call is “inactive”.

On to `COc1ccccc1C#Cc1cnc2c(c1)C(=O)N([C@H](C)CO)C[C@H](C)[C@@H](CN(C)C(=O)CC1CC1)O2`, for which the cytotoxicity call is “inactive”.

Turning to `CNC(=O)CN1CCOC[C@]2(CCCN(C(C)=O)C2)C1`, the cytotoxicity call was “inactive”.

For `C[C@@H]1CN([C@@H](C)CO)C(=O)c2cc(NC(=O)Nc3ccc(C(F)(F)F)cc3)ccc2O[C@@H]1CN(C)S(=O)(=O)c1ccc(Cl)cc1`, the cytotoxicity call was “active”.

Take `C[C@@H]1CN([C@@H](C)CO)C(=O)c2cccc(NS(=O)(=O)c3cn(C)cn3)c2O[C@@H]1CN(C)C(=O)NC1CCCCC1`: the cytotoxicity call was “inactive”.

For `CO[C@@H]1CN(C)C(=O)c2cc(NC(=O)Nc3ccccc3F)ccc2OC[C@@H](C)N(Cc2ccccc2C(=O)O)C[C@@H]1C`, the cytotoxicity call is “inactive”.

As for `CCN1CCN(Cc2ccc(C(=O)Nc3ccc(C)c(Oc4ccc5c(c4)CC(=O)N5)c3)cc2C(F)(F)F)CC1`, the cytotoxicity call was “active”.

With `COc1ccc2c3c(n(c2c1)C)[C@@H](CO)N(C[C@]13CCN(CC1)C(=O)c1ccccc1)C(=O)Nc1ccccc1F`, the cytotoxicity call was “inactive”.

For `C[C@H]1CN([C@@H](C)CO)C(=O)Cc2cc(NC(=O)Nc3ccc(C(F)(F)F)cc3)ccc2O[C@H]1CN(C)Cc1ccc(Cl)c(Cl)c1`, the cytotoxicity call is “active”.

Take `C[C@H]1CN([C@@H](C)CO)C(=O)Cc2cc(NC(=O)Nc3ccc(C(F)(F)F)cc3)ccc2O[C@H]1CN(C)S(=O)(=O)c1ccc(Cl)cc1`: the cytotoxicity call is “active”.

As to `CN(C)CCCNC(=O)C[C@H]1CC[C@H]2[C@@H](COC[C@H](O)CN2C(=O)Nc2cc(Cl)cc(Cl)c2)O1`, the cytotoxicity call was “inactive”.

For the molecule `COc1ccc(NC(=O)Nc2ccc3c(c2)C(=O)N([C@@H](C)CO)C[C@@H](C)[C@H](CN(C)S(=O)(=O)c2ccc(F)cc2)OCCCC[C@@H](C)O3)cc1`, the cytotoxicity call was “inactive”.

On to `C[C@@H]1CN([C@H](C)CO)S(=O)(=O)c2ccc(C3=CCCC3)cc2O[C@@H]1CN(C)C(=O)c1cnccn1`, for which the cytotoxicity call is “inactive”.

Turning to `Cc1ccc(S(=O)(=O)N(C)C[C@@H]2Oc3ccc(NC(=O)c4ccncc4)cc3C(=O)N([C@H](C)CO)C[C@H]2C)cc1`, the cytotoxicity call is “inactive”.

For the molecule `C#CCN(O[C@@H](/C=C/[C@@H](O)Cc1ccccc1)C1CC1)[C@@H](Cc1ccc(-n2cc(CCC(=O)NO)nn2)cc1)C(=O)OC`, the cytotoxicity call was “inactive”.

For the molecule `C[C@H]1CN([C@@H](C)CO)S(=O)(=O)c2ccc(/C=C/c3ccccc3)cc2O[C@@H]1CN(C)C(=O)CN1CCOCC1`, the cytotoxicity call is “inactive”.

Consider `C[C@H](CO)N1C[C@H](C)[C@@H](CN(C)C(=O)Nc2ccc(F)cc2)Oc2c(NC(=O)Nc3cccc4ccccc34)cccc2C1=O`, for which the cytotoxicity call was “inactive”.

`COc1ccc2c3c([nH]c2c1)[C@@H](CO)N(C[C@]13CCN(CC1)Cc1ccc(cc1)F)C(=O)Nc1ccc(cc1)F`: the cytotoxicity call is “active”.

For `O=C(C[C@@H]1C[C@H]2c3cc(NC(=O)C4CCOCC4)ccc3O[C@H]2[C@@H](CO)O1)NCc1cc(F)ccc1F`, the cytotoxicity call was “inactive”.

`Cc1noc(C)c1S(=O)(=O)N(C)C[C@@H]1OCCCC[C@H](C)Oc2ccc(NS(C)(=O)=O)cc2C(=O)N([C@H](C)CO)C[C@@H]1C`: the cytotoxicity call was “inactive”.

Take `COc1ccc(S(=O)(=O)Nc2ccc3c(c2)C(=O)N([C@H](C)CO)C[C@@H](C)[C@H](CN(C)Cc2ccc(Cl)c(Cl)c2)OCCCC[C@@H](C)O3)cc1`: the cytotoxicity call is “inactive”.

Take `C=C(NC(=O)C(=C)NC(=O)c1csc(C2=N[C@H]3c4csc(n4)[C@H]4NC(=O)c5csc(n5)[C@H](C(C)(O)[C@@H](C)O)NC(=O)[C@H]5CSC(=N5)C(=CC)NC(=O)[C@H]([C@@H](C)O)NC(=O)c5csc(n5)[C@]3(CC2)NC(=O)[C@H](C)NC(=O)C(=C)NC(=O)[C@H](C)NC(=O)[C@H]([C@H](C)CC)N[C@@H]2C=Cc3c([C@H](C)O)cc(nc3[C@H]2O)C(=O)O[C@@H]4C)n1)C(N)=O` (stereo not given in full): the cytotoxicity call is “active”.

As to `C[C@H]1CN([C@@H](C)CO)C(=O)Cc2cc(NC(=O)c3ccncc3)ccc2O[C@@H]1CN(C)S(=O)(=O)c1cn(C)cn1`, the cytotoxicity call is “inactive”.

As for `CCN(CC)CCCCNc1ncc2cc(-c3c(Cl)cccc3Cl)c(NC(=O)NC(C)(C)C)nc2n1`, the cytotoxicity call was “inactive”.

As to `Cc1noc(C)c1NC(=O)Nc1ccc2c(c1)C(=O)N([C@@H](C)CO)C[C@@H](C)[C@@H](CN(C)Cc1ccc(Oc3ccccc3)cc1)O2`, the cytotoxicity call is “inactive”.

As for `Cc1ccc(S(=O)(=O)Nc2ccc3c(c2)C(=O)N([C@H](C)CO)C[C@H](C)[C@H](CN(C)CC2CCCCC2)OCCCC[C@H](C)O3)cc1`, the cytotoxicity call is “active”.

As to `Nc1ncnc2c1c(I)cn2[C@@H]1O[C@H](CO)[C@@H](O)[C@H]1O`, the cytotoxicity call was “inactive”.

Regarding `C[C@H](CO)N1C[C@H](C)[C@@H](CN(C)Cc2ccc(C(F)(F)F)cc2)OCCCC[C@H](C)Oc2ccc(NC(=O)Nc3ccc(C(F)(F)F)cc3)cc2C1=O`, the cytotoxicity call was “inactive”.

For `C[C@@H]1CN([C@@H](C)CO)S(=O)(=O)c2ccc(-c3cccnc3)cc2O[C@H]1CN(C)CC1CCOCC1`, the cytotoxicity call was “inactive”.

In the case of `C[C@H](CO)N1C[C@H](C)[C@H](CN(C)C(=O)Nc2ccc(C(F)(F)F)cc2)Oc2ccc(NC(=O)Nc3ccccc3)cc2C1=O`, the cytotoxicity call is “active”.

Regarding `C[C@@H]1CN([C@@H](C)CO)C(=O)c2cc(NC(=O)Nc3ccc(C(F)(F)F)cc3)ccc2O[C@@H](C)CCCCO[C@@H]1CN(C)S(=O)(=O)c1cn(C)cn1`, the cytotoxicity call is “inactive”.

For the molecule `C[C@H]1Cc2c(N)nn(C)c2NC1=O`, the cytotoxicity call is “inactive”.

`C[C@H](CO)N1C[C@H](C)[C@@H](CN(C)Cc2ccc(Oc3ccccc3)cc2)Oc2c(NC(=O)Nc3ccc(C(F)(F)F)cc3)cccc2C1=O`: the cytotoxicity call was “active”.

`COc1ccc(CN(C)C[C@H]2Oc3c(NC(=O)C4CCOCC4)cccc3C(=O)N([C@@H](C)CO)C[C@@H]2C)cc1`: the cytotoxicity call was “inactive”.

On to `C[C@H]1CN([C@@H](C)CO)C(=O)c2cc(NC(=O)Cc3cn(C)c4ccccc34)ccc2O[C@H]1CN(C)Cc1ccc(Oc2ccccc2)cc1`, for which the cytotoxicity call is “inactive”.

For the molecule `Cc1noc(C)c1NC(=O)Nc1cccc2c1O[C@@H](CN(C)Cc1ccc(Oc3ccccc3)cc1)[C@@H](C)CN([C@@H](C)CO)C2=O`, the cytotoxicity call was “inactive”.

`N[C@@H](CC(=O)O)c1cccc([N+](=O)[O-])c1`: the cytotoxicity call was “inactive”.

Take `CCC(=O)N1Cc2cc(C(=O)Nc3nccs3)nc(-c3cccc(-c4ccccc4OC)c3)c2[C@H]1CCO`: the cytotoxicity call is “active”.

In the case of `COc1ccccc1C#Cc1ccc2c(c1)O[C@@H](CN(C)Cc1cncnc1)[C@H](C)CN([C@H](C)CO)S2(=O)=O`, the cytotoxicity call is “active”.

With `C[C@@H]1CN([C@@H](C)CO)C(=O)Cc2cc(NC(=O)Nc3ccc(C(F)(F)F)cc3)ccc2O[C@@H]1CN(C)C(=O)Nc1ccc(F)cc1`, the cytotoxicity call is “active”.

Regarding `CN1CCN(C(=O)C[C@@H]2C=C[C@H](NS(=O)(=O)c3cccc(F)c3)[C@H](CO)O2)CC1`, the cytotoxicity call was “inactive”.

On to `COc1ccc(S(=O)(=O)Nc2ccc3c(c2)C(=O)N([C@H](C)CO)C[C@H](C)[C@H](CN(C)C(=O)NC2CCCCC2)OCCCC[C@H](C)O3)cc1`, for which the cytotoxicity call was “inactive”.

As for `COc1ccc(S(=O)(=O)Nc2cccc3c2O[C@H](CN(C)S(C)(=O)=O)[C@H](C)CN([C@@H](C)CO)C3=O)cc1`, the cytotoxicity call was “inactive”.

Turning to `C[C@@H]1CCCCO[C@@H](CN(C)C(=O)CCCN(C)C)[C@@H](C)CN([C@H](C)CO)C(=O)c2cc(NC(=O)Nc3ccc(C(F)(F)F)cc3)ccc2O1`, the cytotoxicity call is “inactive”.

In the case of `COc1ccc2c3c(n(c2c1)C)[C@@H](CO)N(Cc1cc(cc(c1)OC)OC)C[C@]13CCN(CC1)C(=O)CN1CCOCC1`, the cytotoxicity call was “inactive”.

Consider `C[C@@H]1CCCCO[C@@H](CN(C)S(=O)(=O)c2ccc(Cl)cc2)[C@H](C)CN([C@@H](C)CO)C(=O)c2cc(NS(=O)(=O)c3cccs3)ccc2O1`, for which the cytotoxicity call was “inactive”.

Turning to `CO[C@H]1/C=C\C=C(/C)C(=O)NC2=CC(=O)C=C(C2=O)[C@H](OC)[C@@H](C)C[C@H](OC)[C@H](O)[C@@H](C)/C=C(\C)[C@@H]1OC(N)=O`, the cytotoxicity call was “inactive”.

For the molecule `C[C@@H]1CCCCO[C@H](CN(C)C(=O)Nc2cccc3ccccc23)[C@@H](C)CN([C@H](C)CO)C(=O)c2cc(NC(=O)CCC(F)(F)F)ccc2O1`, the cytotoxicity call is “inactive”.

In the case of `Cc1ccc(S(=O)(=O)Nc2ccc3c(c2)C(=O)N([C@H](C)CO)C[C@@H](C)[C@H](CN(C)Cc2ccc(Cl)c(Cl)c2)O3)cc1`, the cytotoxicity call was “active”.

With `C[C@H]1CN([C@@H](C)CO)C(=O)c2cc(C#CCN(C)C)cnc2O[C@@H]1CN(C)C(=O)Nc1ccccc1F`, the cytotoxicity call is “inactive”.

Consider `CCCn1c(=O)[nH]c(=O)c2[nH]cnc21`, for which the cytotoxicity call was “inactive”.

On to `C[C@H]1CCCCO[C@@H](CN(C)CC2CCCCC2)[C@@H](C)CN([C@@H](C)CO)C(=O)c2cc(NC(=O)Nc3cccc4ccccc34)ccc2O1`, for which the cytotoxicity call is “inactive”.

Regarding `CNC(=O)c1ccc(Nc2ncc(C(F)(F)F)c(NCc3nccnc3N(C)S(C)(=O)=O)n2)cc1`, the cytotoxicity call is “active”.

Regarding `C[C@@H]1CCCCO[C@@H](CN(C)S(=O)(=O)c2ccccc2)[C@@H](C)CN([C@@H](C)CO)C(=O)c2cc(NC(=O)C3CCCCC3)ccc2O1`, the cytotoxicity call is “inactive”.

`COC(=O)C1=CO[C@@H](O[C@@H]2O[C@H](CO)[C@@H](O)[C@H](O)[C@H]2O)[C@@H]2[C@@H](CO)C=C[C@H]12`: the cytotoxicity call was “inactive”.

Consider `O=C(Nc1ccc(-c2nc3ccc(NC(=O)c4ccc(Cl)cc4)cc3[nH]2)cc1)c1ccc(Cl)cc1`, for which the cytotoxicity call was “active”.
